Screening data as filed in PubChem.
Hits are enriched below; roughly 3.3% of the tested compounds scored in any of these assays.
LmPK inh: LmPK (Leishmania mexicana) enzyme inhibition. 290,000 tested, 0.37% active. purified LmPK, Kinase-Glo ATP luminescence, 1 h. Potency, µM (highest dose often 57.5 µM), for inactives: at the highest dose activity change, negative = inhibition, most hits filed as inhibitors; also: % is scaled to controls: 0 for no effect and ±100 for the full control effect
Target sequence (Q27686 whole entry, looked up): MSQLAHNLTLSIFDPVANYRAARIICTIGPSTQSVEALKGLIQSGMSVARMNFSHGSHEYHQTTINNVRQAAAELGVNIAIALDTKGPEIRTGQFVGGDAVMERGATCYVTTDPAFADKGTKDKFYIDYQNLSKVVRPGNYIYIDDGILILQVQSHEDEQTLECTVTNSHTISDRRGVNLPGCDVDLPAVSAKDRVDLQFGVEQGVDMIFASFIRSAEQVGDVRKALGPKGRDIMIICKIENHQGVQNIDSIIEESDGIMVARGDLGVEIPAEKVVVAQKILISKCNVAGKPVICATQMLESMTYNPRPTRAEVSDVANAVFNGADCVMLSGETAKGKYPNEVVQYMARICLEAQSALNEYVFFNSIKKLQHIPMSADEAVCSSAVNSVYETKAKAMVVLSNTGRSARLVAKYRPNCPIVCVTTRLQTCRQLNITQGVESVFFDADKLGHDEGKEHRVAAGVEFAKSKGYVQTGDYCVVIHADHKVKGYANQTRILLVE
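Purified LmPK (0.1 nM) converted ADP (0.1 mM) to ATP with PEP (0.5 mM) in imidazole buffer pH 7.2 with KCl and MgCl2, 1 h at room temperature. ATP was read by Kinase-Glo luminescence; data normalized to uninhibited and no-enzyme controls.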
TbPYK inhibitor: blocks Trypanosoma brucei pyruvate kinase; Q57TT1; TbPYK enzyme, Kinase-Glo Plus ATP luminescence, 45 min; Potency, µM (titrated, usually from 76.8 µM), without a hit: at the top dose activity, negative = inhibition, actives largely listed as inhibitors; 410,000 tested, 0.12% active; AID 624173; also: % is scaled to controls: 0 for no effect and ±100 for the full control effect; nearly all actives have a fitted effect of over 50% in size
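In this concentration-response screen, enzyme-free wells defined baseline while DMSO plates tracked drift. Each reaction combined TbPYK, substrate, compound and 130 uM ADP for 45 min at room temperature. Kinase-Glo Plus luminescence gave the signal.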
NS1 function inh: blocks influenza NS1 protein function | Potency, µM (top dose mostly 46.1 µM), for the others: at the highest dose activity, positive = more growth | 270,000 tested, 0.4% active; calls by dose curve; also: actives are rising curves; nearly all actives have a fitted effect of over 50% in size
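S. cerevisiae expressing influenza A NS1, grown in glucose, washed, then diluted 1:100 into pH 6.0 -URA galactose medium with 23 nl compound. Growth recovery read as OD600; NS1-free strain serves as control.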
SARS PLpro yeast: blocks SARS-CoV papain-like protease in a yeast assay. S. cerevisiae expressing SARS-CoV PLpro, growth rescue. Potency, µM (highest dose often 32.9 µM), without a hit: at the top dose activity, positive = growth rescue, most hits filed as activators. 330,000 tested, 0.19% active. AID 485353; calls by dose curve; also: 0% is about no effect; nearly all actives have a fitted effect of over 55% in size
Sm TGR block: inhibitors of Schistosoma mansoni thioredoxin glutathione reductase; Q962Y6; Potency, µM (top dose mostly 114 µM), without a hit: at the top dose activity change, negative = inhibition, hits mostly inhibitors; purified TGR, DTNB reduction, TNB absorbance 405 nm; 360,000 tested, 3% active; also: % is scaled to controls: 0 for no effect and ±100 for the full control effect; nearly all actives have a fitted effect of over 60% in size
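TGR 20 nM + NADPH 100 uM (dispensed conc.), cpd preinc 15 min RT; start with NADPH (500 uM addition) then DTNB (15 mM addition). Kinetic TNB absorbance, 405 nm filter. Four-parameter Hill fit across titration.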
RE007 growth inh: less growth of the S. pombe RE007 Vpr strain; S. pombe RE007 Vpr strain, BacTiter-Glo ATP luminescence, 24 h; Potency, µM (top dose mostly 92.2 µM), inactives show top-dose activity change, negative = less growth, hits mostly inhibitors; 360,000 tested, 0.21% active; AID 651644; active = well fitted falling curve with a large enough effect; inconclusive = small, poorly fitted or top-dose-only effect; inactive = no such curve, though single readings can be large or run the other way; also: % is scaled to controls: 0 for no effect and ±100 for the full control effect; nearly all actives have a fitted effect of over 50% in size
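Fission yeast RE007 carrying one integrated HIV-1 vpr copy, seeded at OD 0.01 in PMG+AL medium with 23 nL pinned compound. Grown 24 h at 30 degrees; viability read by BacTiter-Glo luminescence after 5 min.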
* = called active by the depositor; ? = inconclusive; nt = no result given; [ ] = remark or other dose. Unless noted, calls follow the shape of the dose curve; as a rule, active = well fitted curve in the direction sought with a large enough effect; inconclusive = small, poorly fitted or top-dose-only effect, or another doubt; inactive = no such curve, though single readings can be large; an effect the other way counts as inactive or inconclusive. Potency is read from the fitted curve at half-maximal effect.

SMILES	LmPK inh	TbPYK inhibitor	NS1 function inh	SARS PLpro yeast	Sm TGR block	RE007 growth inh
CN=c1scc(-c2ccc(F)cc2)n1/N=C/c1ccc(O)c(O)c1	?	-29.5%	nt	-25.0%	11.2µM*	-5.0%
C=CCn1c(SCC(=O)NCc2ccco2)nc2ccccc2c1=O	2.7%	-1.2%	0.9%	-2.5%	-18.3%	23.0%
CCN(CC)CCN(C(=O)CCS(=O)(=O)c1ccccc1)c1nc2cc(OC)c(OC)cc2s1	0.5%	1.9%	0.2%	7.7%	14.1µM*	20.0%
CC(C)[C@](N)(C(=O)O)c1ccccc1	nt	nt	3.2%	nt	nt	nt
O=C(CCN1CCN(c2ccccc2F)CC1)Nc1ccc2c(c1)OCO2	2.7%	2.5%	-4.0%	-1.7%	-24.4%	-2.2%
O=C(COc1ccc(S(=O)(=O)N2CCOCC2)cc1)N1CCOCC1	nt	-6.1%	nt	0.9%	0.3%	3.6%
O=S(=O)(NCC(O)COCc1ccco1)c1cccs1 (configuration not stated)	0.8%	3.4%	?	5.6%	12.6µM*	4.7%
COc1ccc(CN(C)c2ccc(-c3nc(C)no3)cc2[N+](=O)[O-])cc1	nt	5.1%	nt	nt	2.9%	nt
C[C@@]12CC[C@@H]3[C@H](CCC4=CC(=O)CC[C@]43C)[C@@H]1CC[C@@H]2C(=O)COS(=O)(=O)c1ccc(Br)cc1	nt	nt	-2.8%	nt	nt	nt
Cc1ccc(S(=O)(=O)NCCC(=O)N2CCN(C/C=C/c3ccccc3)CC2)cc1	nt	3.4%	nt	1.8%	-10.5%	-6.3%
O=C(c1ccc(Br)cc1)C1CCc2occc2C1=O (configuration not stated)	1.7%	-0.7%	-1.2%	-3.7%	56.2µM*	-13.1%
CC(=O)c1ccc(-n2c(C)ccc2-c2ccccc2)cc1	2.8%	6.4%	-6.0%	-13.9%	-32.4%	?
COc1ccc(CNC(=O)c2ccc(-c3nc(CS(=O)c4ccc(C)cc4)c(C)o3)cc2)cc1 (configuration not stated)	nt	-17.9%	nt	nt	?	nt
O=C(O)c1c2c(c(O)c3c1CN(C1CCCCC1)CO3)OCN(C1CCCCC1)C2	nt	nt	13.6%	nt	nt	nt
O=C1CC(N2CCN(Cc3ccc4c(c3)OCO4)CC2)C(=O)N1c1cccc2ccccc12 (configuration not stated)	-6.1%	-1.9%	1.5%	-3.2%	-20.2%[57.1 µM]	-7.1%
CC(C)CC1NC(=O)N(CC(=O)Nc2ccc(-c3ccccc3)cc2)C1=O (configuration not stated)	nt	0.6%	nt	-0.9%	-7.5%	5.8%
CC(C)(C)n1ncc2c(=O)n(CC(=O)NCc3ccco3)cnc21	0.9%	1.1%	-0.5%	-12.9%	44.7µM*	15.2%
Cc1cccc(C)c1N=Nc1c(C)cc(O)cc1C	-14.8%	-5.0%	-155.2%	-25.1%	-5.3%	25.1µM*
O=C1/C(=C/c2cccnc2)Sc2ccccc21	?	5.8%	-11.8%	-12.6%	6.1%	28.2µM*
c1ccc(-c2csc(Nc3ccc4c(c3)OCO4)n2)cc1	nt	-1.0%	nt	nt	nt	-14.4%
N#Cc1ccc(N2C(=O)[C@@H]3C(C(=O)c4ccc5ccccc5n4)=NN[C@@H]3C2=O)cc1	-1.2%	-6.1%	2.4%	-37.5%	50.1µM*	-21.9%
CN1CCN(c2ccc3nc(-c4ccc5nc(-c6ccc(O)cc6)[nH]c5c4)[nH]c3c2)CC1	nt	nt	-42.7%	nt	nt	nt
C[C@H](NCCN(C)C)[C@@H]1CCC2C3CCc4cc(O)ccc4[C@H]3CCC21C (some centres not stated)	nt	nt	-10.6%	nt	nt	nt
COc1ccc(-c2cc(=O)oc3cc(OC(C)C(=O)NCc4ccccn4)ccc23)cc1 (configuration not stated)	-4.9%	-2.4%	-33.8%	3.98µM*	4.0%	-0.4%
CC1CCN(C(=O)c2ccc(S(=O)(=O)Cc3cccc(F)c3)c([N+](=O)[O-])c2)CC1	-2.9%	-0.5%	-9.2%	-19.3%	3.55µM*	-24.2%
SMILES	LmPK inh	TbPYK inhibitor	NS1 function inh	SARS PLpro yeast	Sm TGR block	RE007 growth inh
O=C1NC(=O)N(c2ccccc2)C(=O)/C1=C/C=C/c1ccco1	7.8%	?	2.8%	-1.1%	10µM*	27.3%
CCOc1ccccc1NC(=O)CCS(=O)(=O)c1cccs1	6.3%	-8.3%	4.2%	-2.9%	56.2µM*	2.9%
O=C(NCCCNc1ccc([N+](=O)[O-])cc1)C(F)(F)F	6.1%	-5.2%	12.6%	9.8%	5.8%	-9.1%
O=C(CCl)c1ccc2c(c1)CCN2C(=O)C1CC1	-1.5%	nt	-45.3%	21.4%	7.08µM*	nt
Cc1ccc2c(Sc3ccc(Cl)cc3)c(C(=O)N3CCC(C)CC3)[nH]c2c1	nt	2.3%	nt	nt	-1.9%	nt
C=CCN(CC=C)c1cnn(-c2nc3ccccc3[nH]2)c(=O)c1Cl	15.8µM*	-5.7%	-90.5%	-6.8%	-6.8%	-15.9%
O=C(OCCN=C1NS(=O)(=O)c2ccccc21)c1ccccc1	5.5%	0.4%	2.8%	11.6%[6.58 µM]	-10.8%	3.4%
Cc1ccc(OC(=O)c2ccc(Cl)c([N+](=O)[O-])c2)cn1	-2.1%	-7.9%	-33.4%	-0.8%	50.1µM*	-8.4%
O=C1CC(=O)Nc2cc(S(=O)(=O)N3CCN(c4ccc([N+](=O)[O-])cc4)CC3)ccc2N1	10.7%	9.2%	-3.5%	-2.3%	11.2µM*	-7.9%
COc1ccc(Cl)cc1NC(=O)C1CCN(S(=O)(=O)c2ccc3c(c2)CCCN3C(=O)C2CCC2)CC1	nt	0.0%	nt	nt	-3.5%	nt
CCOC(=O)c1c(/N=C/c2c(O)n(-c3ccc(F)cc3)c(=S)[nH]c2=O)sc2c1CCCC2	7.4%	-10.2%	2.5%	-4.0%	?	-9.7%
CCc1ccc(CN(Cc2ccco2)c2cnc(S(C)(=O)=O)nc2C(=O)Nc2c(C)cccc2C)cc1	nt	-2.3%	nt	nt	-1.0%	nt
Oc1ccc(/C=N/Nc2ccc(Cl)nn2)c(O)c1O	3.2%	4.7%	8.2%	?	14.1µM*	nt
Cn1c(NC(=O)C[n+]2cc(-c3ccc(Cl)c(Cl)c3)n3c2CCC3)cc(=O)n(C)c1=O	-0.9%	-1.1%	18.9%	8.9%	-3.7%	31.6µM*
O=C(CCNc1cccc(F)c1)c1cccc([N+](=O)[O-])c1	0.9%	-5.0%	-0.3%	-3.0%	0.282µM*	?
CC(C)NC(=O)c1ccc(Cn2c(SCC(N)=O)nc3ccccc3c2=O)cc1	nt	-2.4%	nt	nt	2.6%	nt
CN(CCC#N)C(=O)COC(=O)c1ccccc1C(=O)c1ccc(Cl)c([N+](=O)[O-])c1	0.3%	-1.6%	nt	-1.9%	12.6µM*	2.6%
O=C(O)CSc1ccc(NC(=O)Nc2ccccc2F)cc1	15.8µM*	?	-2.6%	-1.9%	7.8%	?
